Active and inactive are the calls of the source. The calls were made as follows: active = hit-call score of the fitted dose curve at least 0.9, where 1 is the maximum; inactive = score below 0.9.

Read-out in the first assay: Thrombomodulin, THBD (gene 7056)
Nature of the assay: BSK_3C_Thrombomodulin: BioMAP Diversity Plus: 3C Assay for Thrombomodulin Biomarker Activity (AID 2283029). To be noted: primary human endothelial cells (HUVEC); actives raise or lower the signal. An outline of the steps:
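Read-out is ELISA of thrombomodulin on human umbilical vein endothelium 24 h after chemical dosing. Gain or loss of signal is scored relative to DMSO. Overt cytotoxicity is checked in parallel cultures by sulforhodamine B staining.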
As for `O=C1O[C@H]([C@H](O)CO)C(O)=C1O`, the result was inactive.

`O=[Si]=O`: the outcome was inactive.

As for `CC(=O)O`, the result was inactive.

Take `CS(=O)(=O)c1ccc([C@@H](C[C@H]2CCC(=O)C2)C(=O)Nc2cnccn2)cc1Cl`: the outcome was inactive.

With `CC(C)(O)c1ccc(CNC(=O)c2cccnc2Oc2ccc(F)cc2)cc1`, the outcome was inactive.

Consider `O=NO`, for which the result was inactive.

Take `CC(=O)O[C@]1(C(C)=O)CC[C@H]2[C@@H]3C=C(Cl)C4=CC(=O)[C@@H]5C[C@@H]5[C@]4(C)[C@H]3CC[C@@]21C`: the result was inactive.

On to `CCCCC(CC)CO` (stereo not drawn), for which the result was inactive.

With `COc1ccc(OC(F)(F)F)cc1CN[C@H]1CCCN[C@H]1c1ccccc1`, the concentration at half-maximal activity (AC50) (as a rule, the concentration at which the activity in the assay is half-maximal) is 17.8 µM (active).

Take `CCc1nc(N)nc(N)c1-c1ccc(Cl)cc1`: the result was inactive.

For the compound `O=C1CCCCC1`, the result was inactive.

Turning to `O=C(O)CN(CC(=O)O)CC(=O)O`, the outcome was inactive.

For the compound `CC(=O)OC1CC(C)OC(C)O1` (stereo not drawn), the result was inactive.

For `COC(=O)[C@H]1[C@H]2C[C@@H]3c4[nH]c5cc(OC)ccc5c4CCN3C[C@H]2C[C@@H](OC(=O)c2cc(OC)c(OC)c(OC)c2)[C@@H]1OC`, the outcome was inactive.

As to `CCCC[C@H]1CN(CC2CCOCC2)C(=O)OC12CCN(C1(C)CCN(C(=O)c3c(C)ncnc3C)CC1)CC2`, the result was inactive.

Read-out in another assay: Urokinase-type plasminogen activator receptor (uPAR), PLAUR (gene 5329)
Nature of the assay: BSK_4H_uPAR: BioMAP Diversity Plus: 4H Assay for Urokinase-type plasminogen activator receptor (uPAR) Biomarker Activity (AID 2283030). To be noted: primary human endothelial cells (HUVEC); actives raise or lower the signal. The method in brief: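 Chemicals are dosed onto human vascular endothelial primary cells (umbilical vein). After 24 h, uPAR is read by ELISA. Gain or loss of signal is fitted relative to DMSO.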
For the compound `CN(C)C(=O)NC1(c2ccccc2)CCN(CCC[C@]2(c3ccc(Cl)c(Cl)c3)CCCN(C(=O)c3ccccc3)C2)CC1`, the outcome was inactive.

Regarding `CCCCOC(=O)CCCCC(=O)OCCCC`, the outcome was inactive.

With `C=CCCCCCCCCCCCC`, the outcome was inactive.

`Nc1nc(Cl)nc2c1ncn2[C@H]1C[C@H](O)[C@@H](CO)O1`: the AC50 was 18.5 µM (active).

For `Cc1ccc(C(C)(C)C)c(O)c1`, the result was inactive.

Consider `Oc1ccccc1O`, for which the result was inactive.

For `CCCCC(CC)COC(=O)CCCCCCCC(=O)OCC(CC)CCCC` (stereo not drawn), the outcome was inactive.

As for `CC(=O)[C@@]1(O)CC[C@H]2[C@@H]3CCC4=CC(=O)CC[C@]4(C)[C@H]3CC[C@@]21C`, the half-maximal activity concentration (AC50) was 26.6 µM (active).

With `CCCCCCCCCCCCCCOS(=O)(=O)O`, the result was inactive.

On to `O=C(O)c1cccnc1`, for which the outcome was inactive.

Consider `Nc1nc(=S)c2[nH]cnc2[nH]1`, for which the result was inactive.

In the case of `CCN(CC)CCOc1ccc(C(=C(Cl)c2ccccc2)c2ccccc2)cc1`, the AC50 was 13 µM (active).

As for `CCCCc1nc2cccnc2n1Cc1ccc(-c2ccccc2-c2nnn[nH]2)cc1`, the result was inactive.

On to `CC(C)c1cccc(C(C)C)c1`, for which the result was inactive.

For the compound `O=C1O[C@H]([C@H](O)CO)C(O)=C1O`, the result was inactive.

As to `O=[Si]=O`, the outcome was inactive.

For `CC(=O)O`, the result was inactive.

Regarding `CS(=O)(=O)c1ccc([C@@H](C[C@H]2CCC(=O)C2)C(=O)Nc2cnccn2)cc1Cl`, the result was inactive.

Consider `CC(C)(O)c1ccc(CNC(=O)c2cccnc2Oc2ccc(F)cc2)cc1`, for which the result was inactive.

For the compound `O=NO`, the result was inactive.

Consider `CC(=O)O[C@]1(C(C)=O)CC[C@H]2[C@@H]3C=C(Cl)C4=CC(=O)[C@@H]5C[C@@H]5[C@]4(C)[C@H]3CC[C@@]21C`, for which the AC50 was 14.7 µM (active).

Consider `CCCCC(CC)CO` (stereo not drawn), for which the result was inactive.

Consider `COc1ccc(OC(F)(F)F)cc1CN[C@H]1CCCN[C@H]1c1ccccc1`, for which the AC50 was 20 µM (active).

With `CCc1nc(N)nc(N)c1-c1ccc(Cl)cc1`, the outcome was inactive.

Take `O=C1CCCCC1`: the outcome was inactive.

Regarding `O=C(O)CN(CC(=O)O)CC(=O)O`, the result was inactive.

For the compound `CC(=O)OC1CC(C)OC(C)O1` (stereo not drawn), the result was inactive.

For the compound `CCCC[C@H]1CN(CC2CCOCC2)C(=O)OC12CCN(C1(C)CCN(C(=O)c3c(C)ncnc3C)CC1)CC2`, the outcome was inactive.

Source of the values: PubChem BioAssay (EPA / NIEHS).
